Reference: PubChem BioAssay (Tox21)
Results filed as inconclusive are left out. The source made the active and inactive calls. Unless noted, the call rests on the fitted dose curve; in most records, active means well fitted curve in the direction sought with a large enough effect in the repeat runs; inconclusive means weak or mixed curves; inactive means no such curve, though single readings can be large; an effect the other way counts as inactive or inconclusive.

Legend:
[1] = A CellTox Green Cytotoxicity Assay to monitor cytotoxicity in HepG2 cells - 8 hour (AID 1224890); further: nearly all actives have a fitted effect of over 45% in size
Summary of the method: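 Read-out is fluorescence of a cyanine dye excluded from live cells that stains DNA of dead HepG2 cells, with signal proportional to cytotoxicity. Plates were read at 0, 8, 16, 24, 32 and 40 h after compound addition.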

[2] = qHTS assay to identify small molecule antagonists of the androgen receptor (AR) signaling pathway using the MDA cell line in the presence of 0.5 nM R1881 - cell viability counter screen (AID 1259242); further: nearly all actives have a fitted effect of over 45% in size
Summary of the method: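 Counter screen for cytotoxicity run in the same wells as the AR antagonist reporter screen: MDA-kb2 cells were treated 16 hr with test compounds and 0.5 nM R1881, then live-cell protease activity was measured by fluorescence.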

[3] = target: Estrogen receptor (Homo sapiens) (UniProt P03372); experiment: qHTS assay to identify small molecule antagonists of the estrogen receptor alpha (ER-alpha) signaling pathway using the BG1 cell line in the presence of 0.1 nM 17-beta-estradiol (AID 1259244); further: nearly all actives have a fitted effect of over 50% in size
Summary of the method: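 Cells: VM7Luc4E2, endogenous ER-alpha, 4x ERE-luc stable. Pre-culture 5 d, phenol red-free, charcoal-stripped FBS. Plated 24 h, compound + E2 0.1 nM final, 22 h 37C/5% CO2. Readout ONE-Glo luminescence.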

[4] = qHTS assay to identify small molecule HDAC inhibitors (AID 1259364); further: top concentration of the series differs between compounds; nearly all actives have a fitted effect of over 45% in size
Summary of the method: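 Luminescence from a cell-permeant luminogenic class I/II HDAC substrate reports endogenous deacetylase activity in intact HCT-116 cells treated with compounds for 2 h.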

[5] = qHTS assay to identify small molecule HDAC inhibitors - cell viability counter screen (AID 1259365); further: series mostly up to about 92 µM; nearly all actives have a fitted effect of over 50% in size
Summary of the method: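 HCT-116 (wild type), 1,500 cells/well, overnight 37C/5% CO2; compound in DMSO 2hr; CellTiter-Glo 30min RT; luminescence read.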

[6] = qHTS assay to identify small molecule agonists of the sonic hedgehog signaling (Shh) pathway - cell viability counter screen (AID 1259366); further: nearly all actives have a fitted effect of over 50% in size
Summary of the method: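 CellTiter-Fluor fluorescence read-out, 1 hr at 37C, added after 23hr compound exposure. Cells: 3T3 Gli1-Luc, an NIH/3T3 clone with stably integrated Gli1-Luc reporter, plated 4hr before compound.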

[7] = qHTS assay to identify small molecule antagonists of the sonic hedgehog signaling (Shh) pathway - cell viability counter screen (AID 1259367); further: nearly all actives have a fitted effect of over 55% in size
Summary of the method: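 Using CellTiter-Fluor, viability of Gli1-Luc reporter 3T3 cells is read by fluorescence in the wells used for the Shh luciferase assay. Treatment lasts 23 hr with conditioned medium, then reagent 1 hr at 37C.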

[8] = qHTS assay to identify small molecule agonists of the sonic hedgehog signaling (Shh) pathway (AID 1259368; calls by dose curve;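 further: NIH/3T3-derived 3T3Gli1-Luc cells carrying a stable Gli1-driven firefly luciferase reporter; series mostly up to about 92 µM; nearly all actives have a fitted effect of over 15% in size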)
Summary of the method: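 3T3Gli1-Luc (NIH/3T3 clone, stable Gli1-Luc); 4 hr pre-incubation, then cpd in DMSO 24 hr, 37 C/5% CO2; luciferase reagent 30 min RT; luminescence.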

[9] = target: Estrogen receptor beta (Homo sapiens) (UniProt Q92731); experiment: qHTS assay to identify small molecule agonists of the estrogen receptor beta (ER-beta) signaling pathway (AID 1259377; active means well fitted activation curve with a large enough effect in the signal ratio in the repeat runs, not every such curve was filed as active; the % refers to the signal ratio)
Summary of the method: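 Beta-lactamase reporter readout: fluorescence of LiveBLAzer B/G FRET substrate after 2 h at room temperature, following 16 h compound treatment of ER-beta-UAS-bla HEK293T cells at 37C in 2% charcoal-stripped FBS medium.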

[10] = target: Estrogen receptor beta (Homo sapiens) (UniProt Q92731); experiment: qHTS assay to identify small molecule antagonists of the estrogen receptor beta (ER-beta) signaling pathway (AID 1259378; active means well fitted inhibition curve with a large enough effect in the signal ratio in the repeat runs, not every such curve was filed as active; the % refers to the signal ratio)
Summary of the method: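 Antagonist mode: compounds added to beta-lactamase reporter HEK293T ER-beta-UAS cells stimulated with E2 (1nM final), 16 hr at 37C. LiveBLAzer B/G FRET substrate, 2 hours room temperature, fluorescence read-out.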

[11] = qHTS assay to identify small molecule agonists of the androgen receptor (AR) signaling pathway in the presence of an antagonist - cell viability counter screen (AID 1259379);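 further: MDA-kb2 human breast cancer cells carrying an MMTV luciferase reporter; series mostly up to about 92 µM; nearly all actives have a fitted effect of over 25% in size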
Summary of the method: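 Cells: MDA-kb2 (MMTV-luc, AR and GR elements), 3,000/well, 5 hr settle. Added: nilutamide 3.0uM final, then compounds (15 conc.). Incubation: 16 hr, 37C, no CO2. Read-out: CellTiter-Fluor, 1 hr, fluorescence.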

[12] = qHTS assay to identify small molecule agonists of the estrogen receptor beta (ER-beta) signaling pathway - cell viability counter screen (AID 1259380); further: nearly all actives have a fitted effect of over 30% in size
Summary of the method: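 HEK293T ER-beta-UAS-bla; 2% CS-FBS; 6 hr pre-plate, 16 hr cpd at 37C/5% CO2; LiveBLAzer read first, then CellTiter-Glo 30 min RT, luminescence.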

[13] = qHTS assay to identify small molecule antagonists of the estrogen receptor beta (ER-beta) signaling pathway - cell viability counter screen (AID 1259382);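 further: HEK293T cells carrying ER-beta-UAS-bla reporter stimulated with estradiol; series mostly up to about 92 µM; nearly all actives have a fitted effect of over 55% in size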
Summary of the method: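 Cells: ER-beta-UAS-bla HEK293T, 2,000/well, 2% CS-FBS, 6 hr settle. Cpd + E2 (1nM final), 16 hr, 37C/5% CO2. Bla FRET substrate 2 hr RT, then CellTiter-Glo 30 min RT, luminescence.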

[14] = target: Estrogen receptor (Homo sapiens) (UniProt P03372); experiment: qHTS assay to identify small molecule agonists of the estrogen receptor alpha (ER-alpha) signaling pathway in the presence of an antagonist (AID 1259383; calls by dose curve; further: top concentration of the series differs between compounds; nearly all actives have a fitted effect of over 15% in size)
Summary of the method: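 VM7Luc4E2, endog. ER-alpha + 4×ERE-luc; charcoal-stripped FBS, phenol red-free, 5 d; 24hr plating; +10.0nM ICI-182,780 (final); cpds 15 conc, 22hr, 37C/5% CO2; ONE-Glo luminescence.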

[15] = qHTS assay to identify small molecule agonists or antagonists of the thyroid stimulating hormone receptor (TSHR) signaling pathway - wild type cell line counter screen (AID 1259384; calls by dose curve)
Summary of the method: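 Counter screen in untransfected Hek293: compounds (15-point titration, triplicate) plus phosphodiesterase inhibitor Ro20-1724 added after 18 h plating; 30 min RT. Intracellular cAMP via competitive d2/cryptate immunoassay, 1 h incubation.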

[16] = qHTS assay to identify small molecule antagonists of the estrogen receptor alpha (ER-alpha) signaling pathway using the BG1 cell line in the presence of 0.1 nM 17-beta-estradiol - cell viability counter screen (AID 1259241); further: nearly all actives have a fitted effect of over 40% in size
Summary of the method: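 Live-cell protease activity (CellTiter-Fluor fluorescence, 30 min) was read in the same wells after VM7Luc4E2 cells had been exposed to compounds with 0.1 nM 17beta-estradiol for 22 hr at 37C.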

[17] = qHTS assay to identify small molecule phospholipidosis (PLD) inducers (AID 1259344; active means well fitted curve in the direction sought with a large enough effect; an effect the other way counts as inactive or inconclusive)
Summary of the method: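 Fluorescent phospholipid staining (LipidTOX Red) measured by automated microscopy in fixed HepG2 cells after 24 h treatment; nuclei counterstained with Hoechst 33342; amiodarone as reference inducer.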

[18] = qHTS assay to identify small molecule antagonists of the sonic hedgehog signaling (Shh) pathway (AID 1259369; calls by dose curve; further: nearly all actives have a fitted effect of over 45% in size)
Summary of the method: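 3T3Gli1-Luc, conditioned-medium-stimulated, 24hr cpd, 37C/5% CO2; Gli1-driven firefly Luc luminescence after 30min RT with luciferase reagent. Cells plated 4hr before cpd.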

[19] = target: Androgen receptor (Homo sapiens) (UniProt P10275); experiment: qHTS assay to identify small molecule antagonists of the androgen receptor (AR) signaling pathway using the MDA cell line in the presence of 0.5 nM R1881 (AID 1259243); further: nearly all actives have a fitted effect of over 50% in size
Summary of the method: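 Luciferase luminescence is the read-out: compounds are tested for suppressing 0.5 nM R1881-driven MMTV reporter activity in MDA-kb2 cells after 16 hr at 37C.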

[20] = target: Androgen receptor (Homo sapiens) (UniProt P10275); experiment: qHTS assay to identify small molecule agonists of the androgen receptor (AR) signaling pathway in the presence of an antagonist (AID 1259381; calls by dose curve; further: nearly all actives have a fitted effect of over 15% in size)
Summary of the method: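 MDA-kb2 cells, 3,000/well, rested 5hr at 37C/0% CO2 → nilutamide 3.0uM final or buffer → compounds, 15 conc. → 16hr at 37C → ONE-Glo, 30min RT → luminescence.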
On the % scale 0 is the no-effect control and ±100 the full control effect.

Sequence of Estrogen receptor (Homo sapiens) (P03372 whole entry, looked up): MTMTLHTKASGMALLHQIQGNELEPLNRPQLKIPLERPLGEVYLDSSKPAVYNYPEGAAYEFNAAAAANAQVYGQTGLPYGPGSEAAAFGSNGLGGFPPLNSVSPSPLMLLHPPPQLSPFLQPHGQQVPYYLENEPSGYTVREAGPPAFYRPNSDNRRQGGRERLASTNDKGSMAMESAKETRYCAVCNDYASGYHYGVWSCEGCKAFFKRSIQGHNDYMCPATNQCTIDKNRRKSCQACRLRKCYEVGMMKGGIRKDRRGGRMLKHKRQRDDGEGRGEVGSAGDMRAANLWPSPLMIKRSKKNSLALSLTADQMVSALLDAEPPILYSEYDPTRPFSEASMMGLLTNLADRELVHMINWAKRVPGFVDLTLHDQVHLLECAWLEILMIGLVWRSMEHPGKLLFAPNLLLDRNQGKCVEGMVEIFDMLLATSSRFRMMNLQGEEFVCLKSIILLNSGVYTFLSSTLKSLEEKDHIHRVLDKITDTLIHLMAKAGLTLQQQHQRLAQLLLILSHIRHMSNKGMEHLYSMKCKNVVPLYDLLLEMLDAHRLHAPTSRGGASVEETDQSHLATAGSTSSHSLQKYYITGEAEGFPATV
Sequence of Estrogen receptor beta (Homo sapiens) (Q92731 whole entry, looked up): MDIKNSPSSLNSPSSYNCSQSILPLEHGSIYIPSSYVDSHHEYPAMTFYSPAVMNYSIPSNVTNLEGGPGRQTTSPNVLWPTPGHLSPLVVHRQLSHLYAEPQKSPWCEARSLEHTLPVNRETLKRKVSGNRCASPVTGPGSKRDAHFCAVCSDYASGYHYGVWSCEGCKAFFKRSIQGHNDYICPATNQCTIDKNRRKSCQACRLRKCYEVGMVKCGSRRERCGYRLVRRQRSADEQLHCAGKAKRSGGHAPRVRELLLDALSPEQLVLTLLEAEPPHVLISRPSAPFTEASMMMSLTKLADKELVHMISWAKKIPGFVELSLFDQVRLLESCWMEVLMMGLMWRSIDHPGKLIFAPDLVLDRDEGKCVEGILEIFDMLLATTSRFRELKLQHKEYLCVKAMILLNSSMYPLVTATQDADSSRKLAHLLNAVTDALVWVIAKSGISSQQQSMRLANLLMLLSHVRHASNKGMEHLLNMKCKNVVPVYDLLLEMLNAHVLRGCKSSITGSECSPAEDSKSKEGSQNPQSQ
Sequence of Androgen receptor (Homo sapiens) (P10275 whole entry, looked up): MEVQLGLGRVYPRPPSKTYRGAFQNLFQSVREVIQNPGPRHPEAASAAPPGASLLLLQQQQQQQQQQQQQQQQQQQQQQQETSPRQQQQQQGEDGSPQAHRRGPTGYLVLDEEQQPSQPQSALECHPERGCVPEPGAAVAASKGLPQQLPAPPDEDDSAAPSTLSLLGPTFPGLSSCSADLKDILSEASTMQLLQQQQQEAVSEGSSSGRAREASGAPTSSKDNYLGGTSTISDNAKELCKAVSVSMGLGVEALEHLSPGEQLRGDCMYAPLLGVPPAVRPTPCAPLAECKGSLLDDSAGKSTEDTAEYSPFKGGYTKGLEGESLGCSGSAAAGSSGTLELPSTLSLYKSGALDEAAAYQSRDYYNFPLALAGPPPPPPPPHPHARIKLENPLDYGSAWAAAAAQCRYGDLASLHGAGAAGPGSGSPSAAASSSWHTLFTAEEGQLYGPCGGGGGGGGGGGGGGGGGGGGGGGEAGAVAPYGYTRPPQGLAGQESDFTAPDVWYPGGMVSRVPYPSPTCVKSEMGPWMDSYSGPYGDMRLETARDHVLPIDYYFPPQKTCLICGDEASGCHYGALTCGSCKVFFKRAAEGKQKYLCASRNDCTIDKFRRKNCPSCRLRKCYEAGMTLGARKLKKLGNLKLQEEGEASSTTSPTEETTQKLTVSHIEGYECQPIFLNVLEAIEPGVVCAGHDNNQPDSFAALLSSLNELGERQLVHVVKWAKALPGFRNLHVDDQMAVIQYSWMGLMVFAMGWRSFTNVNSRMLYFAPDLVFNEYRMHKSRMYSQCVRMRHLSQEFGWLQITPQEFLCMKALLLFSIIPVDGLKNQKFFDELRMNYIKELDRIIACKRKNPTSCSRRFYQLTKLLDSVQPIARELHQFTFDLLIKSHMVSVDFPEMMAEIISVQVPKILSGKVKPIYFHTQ

COc1cccc(C=O)c1
inactive: Potency [1] | Potency [2] | Potency [3] | Potency [4] | outcome [5] | Potency [6] | Potency [7] | outcome [8] | Potency [9] | outcome [10] | Potency [11] | Potency [12] | Potency [13] | Potency [14] | outcome [15]

S=C=S
inactive: outcome [16] | Potency [2] | Potency [3] | Potency [17] | Potency [4] | outcome [5] | Potency [6] | Potency [7] | outcome [8] | Potency [18] | Potency [9] | outcome [10] | Potency [11] | Potency [12] | Potency [13] | Potency [14] | outcome [15]

BrCC1CO1 (configuration not stated)
inactive: Potency [1] | Potency [3] | Potency [4] | outcome [5] | Potency [6] | Potency [7] | outcome [8] | Potency [18] | Potency [9] | outcome [10] | Potency [11] | Potency [12] | Potency [13] | Potency [14]

CNC(=O)NC(O)C(Cl)(Cl)Cl (configuration not stated)
inactive: outcome [16] | Potency [2] | Potency [19] | Potency [3] | Potency [17] | Potency [4] | outcome [5] | Potency [6] | Potency [7] | outcome [8] | Potency [9] | outcome [10] | Potency [11] | Potency [12] | Potency [20] | Potency [13] | Potency [14] | outcome [15]

CCCOC(=O)c1cncn1C(C)c1ccccc1 (configuration not stated)
inactive: outcome [16] | Potency [2] | Potency [19] | Potency [4] | outcome [5] | Potency [7] | outcome [8] | Potency [9] | outcome [10] | Potency [11] | Potency [12] | Potency [20] | Potency [13] | Potency [14]

ClC1=C(Cl)C2(Cl)C(CBr)CC1(Cl)C2(Cl)Cl (configuration not stated)
inactive: Potency [1] | Potency [2] | Potency [3] | Potency [17] | Potency [4] | outcome [5] | Potency [6] | Potency [7] | outcome [8] | Potency [9] | outcome [10] | Potency [11] | Potency [12] | Potency [13] | Potency [14] | outcome [15]

CC(=O)OCC1=C(C(=O)O)N2C(=O)[C@@H](N)[C@H]2SC1
inactive: cytotoxicity increase [1] 1.96% [at 15.8 µM] | viability change, negative = cytotoxic [2] 4.78% [at 19 µM] | Potency [17] | activity change, negative = inhibition [4] -0.068% [at 19 µM] | activity change, negative = cytotoxicity [5] 0.172% [at 19 µM] | viability change, negative = cytotoxic [7] 0.909% [at 19 µM] | activity change [8] 0.594% [at 18.9 µM] | activity change, negative = inhibition [18] 1.15% [at 19 µM] | activation [9] -0.931% [at 19 µM] | activity, negative = inhibition [10] 21.8% [at 19 µM] | activity change, negative = cytotoxicity [11] 4.78% [at 19 µM] | activity change, negative = cytotoxicity [12] 0.632% [at 19 µM] | activity change, negative = cytotoxicity [13] -2.02% [at 19 µM] | cAMP activity change [15] 4.85% [at 18.9 µM]

CC(C)(N)Cc1ccccc1Cl
inactive: outcome [16] | Potency [2] | Potency [19] | Potency [3] | Potency [4] | outcome [5] | Potency [6] | Potency [7] | outcome [8] | Potency [18] | Potency [9] | outcome [10] | Potency [11] | Potency [20] | Potency [13] | Potency [14] | outcome [15]

Cc1ccc2c(c1)C1CN(C)CCC1N2 (configuration not stated)
inactive: cytotoxicity increase [1] 11.9% [at 15.8 µM] | viability change, negative = cytotoxic [2] -1.32% [at 19 µM] | activity change, negative = inhibition [3] -0.7% [at 19 µM] | Potency [17] | activity change, negative = inhibition [4] -0.403% [at 19 µM] | activity change, negative = cytotoxicity [5] 1.1% [at 19 µM] | viability change, negative = cytotoxic [6] -5.79% [at 19 µM] | viability change, negative = cytotoxic [7] 5.33% [at 19 µM] | activity change [8] 0.824% [at 18.9 µM] | activity change, negative = inhibition [18] 7.51% [at 19 µM] | activation [9] -2.72% [at 19 µM] | activity, negative = inhibition [10] 2.34% [at 19 µM] | activity change, negative = cytotoxicity [11] 0.715% [at 19 µM] | activity change, negative = cytotoxicity [12] -1.6% [at 19 µM] | activity change, negative = cytotoxicity [13] 0.836% [at 19 µM] | activation [14] 0.841% [at 19 µM] | cAMP activity change [15] -0.0429% [at 18.9 µM]
